# An excerpt weighted towards active compounds, which were near 7.3% of everything screened.
# Vaccinia Venus – inhibitors of vaccinia virus (Venus reporter); Vaccinia virus Venus reporter expression, fluorescence; Potency, µM (series often up to 36.5 µM), for inactives: top-dose activity change, negative = inhibition, actives largely listed as inhibitors; 330,000 tested, 0.46% active; AID 720580; calls by dose curve; tested in A549 cells; note: potency is the fitted concentration of half-maximal effect; % is set by controls: 0 for no effect and ±100 for the full control effect; nearly all actives have a fitted effect of over 30% in size
# VACV mCherry inh – vaccinia inhibition (mCherry reporter). Vaccinia virus mCherry reporter infection, fluorescence. Potency, µM (series often up to 36.5 µM), without a hit: at the highest dose activity change, negative = inhibition, actives largely listed as inhibitors. 310,000 tested, 0.63% active; calls by dose curve; tested in A549 cells; note: potency is the fitted concentration of half-maximal effect; % is set by controls: 0 for no effect and ±100 for the full control effect; nearly all actives have a fitted effect of over 35% in size
# HCMV inh – human cytomegalovirus inhibition. HFF cells, HCMV-luciferase reporter, 72 h; stronger effect = lower value. activity change, negative = inhibition, % at 57.5 µM. 410,000 tested, 4.5% active. AID 1259415; in the data active = activity change below about -60%; inconclusive = no clear call, values can overlap the other calls; inactive = above about -39%; note: % is set by controls: 0 for no effect and ±100 for the full control effect
#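 Human foreskin fibroblasts infected with luciferase-reporter HCMV at MOI 1 PFU/cell, compounds at two doses. Luciferase measured 72 h post infection; normalized to buffer-only basal and Salinomycin (10uM) controls.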
# FMDV antiviral – foot and mouth disease virus antiviral activity; FMDV antiviral cell-based qHTS; Potency, µM (titrated, usually from 57.9 µM), for inactives: top-dose activity change, negative = inhibition, actives largely listed as inhibitors; AID 1159524; 410,000 tested, 1.2% active; calls by dose curve; tested in HEK293T cells; note: read-out not given here; potency is the fitted concentration of half-maximal effect; % is set by controls: 0 for no effect and ±100 for the full control effect; nearly all actives have a fitted effect of over 45% in size
# HCV inhibitor – inhibitors of hepatitis C virus infection | Huh7.5.1 HCVcc-Cre infection, luciferase reporter, 44 h | Potency, µM (highest dose often 41.8 µM), inactives show at the highest dose activity change, negative = inhibition, actives largely listed as inhibitors | 340,000 tested, 3.4% active; note: potency is the fitted concentration of half-maximal effect; % is set by controls: 0 for no effect and ±100 for the full control effect
#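 Cells (1,000/well) were plated 4 h before compound, then infected with HCVcc-Cre virus (~0.5 moi). After 44 h further culture, infection was read as luciferase luminescence following a 15 min substrate incubation at room temperature.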
# HCV confirm – confirmation of hepatitis C virus inhibitors; AID 720575; shares compounds with HCV inhibitor; 640 tested, 78% active; HCVcc-Cre infectious virus cell assay, luciferase, inhibition; Potency, µM (doses to about 41.8 µM), inactives show top-dose activity, negative = inhibition, most hits filed as inhibitors; note: potency is the fitted concentration of half-maximal effect; nearly all actives have a fitted effect of over 80% in size
# HCV cytotox – host cell cytotoxicity counter-screen for HCV inhibitors; AID 720576; shares compounds with HCV inhibitor; 640 tested, 22% active; HCV host cell line cytotoxicity counterscreen; Potency, µM (series often up to 41.8 µM), without a hit: top-dose activity change, negative = cytotoxicity, actives largely listed as inhibitors;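 note: potency is the fitted concentration of half-maximal effect; 44 h compound exposure; % is set by controls: 0 for no effect and ±100 for the full control effect; nearly all actives have a fitted effect of over 55% in size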
# An asterisk follows results filed as active; i = inactive; ? = inconclusive; nt = not tested or not shown; [ ] = dose if it differs, or a comment. Unless noted, calls come from the whole dose curve; as a rule, active = well fitted curve in the direction sought with a large enough effect; inconclusive = small, poorly fitted or top-dose-only effect, or another doubt; inactive = no such curve, though single readings can be large; an effect the other way counts as inactive or inconclusive.
SMILES,Vaccinia Venus,VACV mCherry inh,HCMV inh,FMDV antiviral,HCV inhibitor,HCV confirm,HCV cytotox
O=C(CCNC(=O)c1ccccc1Cl)Nc1ccc(S(=O)(=O)N2CCOCC2)cc1,2.4%,i,0.1,-15.1%,nt,nt,nt
CCCn1c(=NC(=O)c2ccco2)c(C(=O)OCC)cc2c(=O)n3ccccc3nc21,-8.7%,-20.0%,-26.7,nt,?,?,20.6%
COc1ccccc1CCNC(=O)Cc1ccc(NC(=O)N2CCSc3ncccc32)cc1,-5.7%,-5.1%,0.0,-13.2%,nt,nt,nt
COc1cc(CSc2nnnn2-c2ccc(C)cc2)cc(OC)c1OC,-29.6%,-18.0%,-88.8*,nt,?,1.77µM*,-93.7%
Cn1ncc2c(NCCc3ccccc3)nc(Cl)nc21,-19.0%,-6.3%,7.3,-23.7%,?,25µM*,-6.8%
COc1ccc(Cc2c(C3CCCCC3)nc3c(C)cc(Br)cn23)c(C)c1,-6.2%,i,-14.7,-14.5%,nt,nt,nt
COc1ccc2nc(NCc3ccccc3)[nH]c2c1,nt,nt,103.6,34.1%,?,nt,nt
COCCn1c(=O)c(-c2ccc(F)cc2)nc2cnc(OC)nc21,nt,nt,nt,-24.1%,nt,nt,nt
CSCCC(C)N1CCC(Oc2ccc(C(=O)N3CCCC3)cc2)CC1 (configuration not stated),0.6%,-17.3%,2.4,16.1%,nt,nt,nt
Nc1cc(Cl)ccc1C(=O)OCC(=O)NCc1cccs1,nt,nt,0.0,32.4%,-21.7%,nt,nt
c1cnc2c(c1)ccc1cccnc12,?,3.55µM*,-98.9*,-6.1%,8.91µM*,7.05µM*,-64.7%
O=C(C1CCOCC1)N1CCCC(N2CCN(c3ccc(F)cc3)CC2)C1 (configuration not stated),nt,nt,-2.8,-2.1%,9.3%,nt,nt
COc1ccccc1NS(=O)(=O)c1cc(C(=O)NC2CCN(Cc3ccccc3)CC2)ccc1C,nt,nt,-62.3*,0.0%,5.62µM*,2.8µM*,2.23µM*
C/C(=N\NC(N)=S)C1=CCC2C3CC[C@H]4CC(O)CC[C@]4(C)C3CC[C@]12C (some centres not stated),nt,nt,-38.0,?,?,7.91µM*,0.0%
COc1ccc(CCNC(=O)CCn2c(=O)c3ccccc3n(Cc3cc(C)ccc3C)c2=O)cc1OC,5.1%,0.6%,3.0,-6.0%,nt,nt,nt
Cc1cc(Oc2ccc(N)cn2)ccc1Cl,-23.0%,-9.3%,99.4,28.4%,?,?,48.6%
CCCCSc1nc2sc3c(c2c(=O)n1-c1ccccc1)CCN(C)C3,nt,nt,8.5,-29.3%,?,12.5µM*,21.1%
CCCCCNc1nc2sc3c(c2c(=O)n1-c1cccc(Cl)c1)CCN(C)C3,-29.9%,-29.2%,?,-7.3%,1µM*,2.23µM*,21.7%
Cc1c(C(=O)Nc2cccc([N+](=O)[O-])c2)csc1-c1ccccc1,-10.1%,i,-75.3*,-1.3%,7.08µM*,11.2µM*,?
COc1cc(N)c(Cl)cc1C(=O)N[C@H]1CCN(CCCOc2ccc(F)cc2)C[C@H]1OC,-16.5%,-9.5%,-94.3*,?,1.78µM*,4.45µM*,4.0%
O=C(Cc1ccc(OCC2CCCCC2)cc1)NO,14.9%,-15.9%,nt,nt,nt,nt,nt
COc1ccc(O)c(C(=O)c2cnc3c(c2)c(=O)[nH]c(=O)n3C)c1,-12.9%,?,14.7,1.8%,?,nt,nt
Cc1cc(Cl)ccc1NC(=O)NC1CCN(S(=O)(=O)c2ccc(F)cc2)CC1,-24.8%,?,-22.5,?,4.47µM*,11.2µM*,21.9%
Cc1cnc2ccc3ccccc3c2c1C,-17.7%,-12.4%,nt,nt,nt,nt,nt
CC(=O)N1c2ccc(S(=O)(=O)NCCC(=O)N3CCC(C)CC3)cc2CC1C (configuration not stated),0.0%[7.34 µM],i[7.34 µM],14.2,-17.7%,6.6%,nt,nt
SMILES,Vaccinia Venus,VACV mCherry inh,HCMV inh,FMDV antiviral,HCV inhibitor,HCV confirm,HCV cytotox
CC(C)(C)NC(=O)C[C@H]1C[C@H](C(=O)N2CCOCC2)[C@@]2(C)c3[nH]c4ccc(Cl)cc4c3CCN2C1=O,-15.8%,-14.2%,-10.5,-16.5%,16.9%,nt,nt
COc1cc2c(cc1NC(=O)COC(=O)/C=C/c1ccc([N+](=O)[O-])cc1)oc1ccccc12,nt,nt,-33.1,0.9%,?,?,22.9%
COc1ccc(S(=O)(=O)Nc2cccc(-c3ccc(N4CCCCCC4)nn3)c2)c(OC)c1,-16.3%,-21.3%,-23.5,29.8%,3.55µM*,19.9µM*,-15.3%
c1cc2c(cc1Cn1cnnn1)OCO2,0.7%,-7.2%,10.5,6.8%,21.6%,nt,nt
CCNC(=O)COC(=O)C1C(C(=O)OCC)=C(C)NC(C)=C1C(=O)OCC,nt,nt,11.3,-9.6%,6.8%,nt,nt
O=C(Cc1csc(Nc2nc(=S)[nH]c3ccccc23)n1)N1CCN(c2cccc(C(F)(F)F)c2)CC1,-4.1%,-14.3%,-14.2,?,5.62µM*,12.5µM*,12.5µM*
O=C1S/C(=C/c2ccc(N3CCOCC3)o2)C(=O)N1Cc1c(F)cccc1Cl,nt,nt,-11.4,9.0%,?,12.5µM*,11.2%
O=C(COC(=O)C1CCC1)NCc1ccc(F)cc1,-1.5%,-11.1%,-21.1,-9.4%,?,nt,nt
CCOC(=O)c1cc2c(ccc3nc(C)c(C)c32)[nH]c1C,nt,nt,-16.7,1.8%,3.16µM*,12.5µM*,20.2%
Cc1nn(C)c(Nc2ccc(Br)cc2)c1Br,-16.1%,-16.3%,-83.2*,?,3.55µM*,4.99µM*,8.87µM*
COc1ccc(OC)c(-c2cc(C(=O)NCc3ccco3)no2)c1,-26.8%,-25.0%,97.3,0.0%,?,28µM*,-14.4%
COc1ccc2[nH]c(C)c(CCNC(=S)Nc3cc(C)cc(C)c3)c2c1,?,-20.2%,?,-8.9%,-19.1%[8.37 µM],nt,nt
Cc1cnc2c(C)cccc2c1/C=C/c1ccc(N(C)C)cc1,-6.7%,-14.7%,nt,nt,nt,nt,nt
COc1cc2c(cc1OC)C(C1C(=O)CC(C)(C)CC1=O)N(C(=O)CCl)CC2 (configuration not stated),i,-2.5%,-39.1,-0.2%,4.0%,nt,nt
COc1cc(NC(=O)c2ccccc2OCc2ccccc2)cc(OC)c1OC,nt,nt,4.4,?,?,14.1µM*,12.3%
COc1ccc(OC)c2nc(-c3ccc4c(c3)OCO4)ccc12,-20.2%,?,135.2,53.4%,4.47µM*,8.87µM*,24.0%
Cn1c(SCc2ccc(F)cc2Cl)nc2ccccc2c1=O,-25.2%,-27.6%,?,?,?,6.28µM*,14.1µM*
CCOC(=O)c1c(C)oc2cc(Cl)c(O)c(CN(C)C)c12,-6.7%,-24.5%,-14.4,34.1%,?,nt,nt
CC1(C2CC2)NC(=O)N(CC(=O)Nc2ccc(OC(F)F)cc2)C1=O (configuration not stated),-5.2%,-10.3%,-12.5,-1.1%,nt,nt,nt

# Bioassay records as filed in PubChem BioAssay.
